# Measured values published in PubChem BioAssay (NCATS).
# Inconclusive results are not listed. A number with no mark means an inactive call. Active and inactive are the calls of the source. Calls come from the whole dose curve; as a rule, active = well fitted inhibition curve with a large enough effect; inconclusive = small, poorly fitted or top-dose-only effect; inactive = flat fitted curve, though single readings scatter.
# Legend:
# [1] = tested on: HaCat; assay: Cytotoxic Profiling of Annotated Libraries Using Quantitative High-Throughput Screening (AID 1296008); conditions: Five cell lines viability, CellTiter-Glo ATP luminescence, 48-72 h; max response: stronger effect = lower value
# How it was run: (§1)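 Cells exposed to compounds for 48 or 72 hr at 37 degrees Celsius. Viability read as ATP-coupled luminescence with CellTiter-Glo after 10 min at room temperature.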
# [2] = tested on: KB-3-1; assay: as above; conditions: Five cell lines viability, CellTiter-Glo ATP luminescence, 48-72 h; max response: stronger effect = lower value
# How it was run: as §1
# [3] = tested on: NIH3T3; assay: as above; conditions: Five cell lines viability, CellTiter-Glo ATP luminescence, 48-72 h; max response: stronger effect = lower value
# How it was run: as §1
# [4] = tested on: MCC-13; assay: qHTS assay to identify novel small-molecules to repurpose for Merkel cell carcinoma treatment (AID 1296009); conditions: MCC and control cell lines, CellTiter-Glo viability, 72 h; series mostly up to 46 µM
# How it was run: (§2)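 CellTiter-Glo luminescence after 72 hr compound exposure at 37 degree celsius gave cell viability. Libraries NPC and MIPE were run as 8- and 11-point dose responses; RLUs normalized to DMSO (negative) and no-cell (cytotoxicity) controls.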
# [5] = tested on: MCC-26; assay: as above; conditions: MCC and control cell lines, CellTiter-Glo viability, 72 h; series mostly up to 46 µM
# How it was run: as §2
# [6] = tested on: MKL-2; assay: as above; conditions: MCC and control cell lines, CellTiter-Glo viability, 72 h; series mostly up to 46 µM
# How it was run: as §2
# [7] = tested on: HEK293; assay: Cytotoxic Profiling of Annotated Libraries Using Quantitative High-Throughput Screening (AID 1296008); conditions: Five cell lines viability, CellTiter-Glo ATP luminescence, 48-72 h; max response: stronger effect = lower value
# How it was run: as §1
# [8] = tested on: MKL-1; assay: qHTS assay to identify novel small-molecules to repurpose for Merkel cell carcinoma treatment (AID 1296009); conditions: MCC and control cell lines, CellTiter-Glo viability, 72 h; series mostly up to 46 µM
# How it was run: as §2
# [9] = tested on: WaGa; assay: as above; conditions: MCC and control cell lines, CellTiter-Glo viability, 72 h; series mostly up to 46 µM
# How it was run: as §2
# % is set by controls: 0 for no effect and ±100 for the full control effect; potency is the fitted concentration of half-maximal effect.
# Note: nearly all actives have a fitted effect of over 60% in size.
SMILES,max response [1] [%],outcome [2],max response [3] [%],Potency [4],Potency [5],Potency [6],Potency [7],Potency [1],Potency [2],Potency [3],Potency [8],Potency [9]
COc1cc2ncnc(Nc3ccc(F)c(Cl)c3)c2cc1NC(=O)C=CCN1CCCCC1,-96.7,inactive,-20.4,inactive,inactive,3720 nM (active),,,,,,
CCCCc1nc2cc(C=CC(=O)NO)ccc2n1CCN(CC)CC,,,,7430 nM (active),8330 nM (active),526 nM (active),3720 nM (active),4690 nM (active),2640 nM (active),4180 nM (active),3320 nM (active),372 nM (active)
C[C@@H](Oc1cc(-n2cnc3ccc(CN4CCN(C)CC4)cc32)sc1C(N)=O)c1ccccc1C(F)(F)F,,,,,,,33.2 nM (active),,11.8 nM (active),662 nM (active),29.6 nM (active),
